Assay results from PubChem BioAssay (NCI).
About 83,000 compounds went through this panel and 20% of them were active in at least one assay; those are over-represented in the sample as a whole.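 Assay: single dose, 48 h. Readout: percent growth (0 = no net growth; negative = cell death). Active: <10.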 Activity calls are given as the source filed them.

Columns and labels:
Test in all cases: NCI-60 one-dose screen, 48 h (100 = growth as untreated, 0 = no growth, -100 = all killed)
Settings in all cases: 10 µM unless noted
DU-145 prostate = system: DU-145 prostate
K-562 leukemia = system: K-562 leukemia
MALME-3M melanoma = system: MALME-3M melanoma
MDA-MB-231 breast = system: MDA-MB-231 breast
RXF 393 renal = system: RXF 393 renal
SF-268 CNS = system: SF-268 CNS
SF-295 CNS = system: SF-295 CNS
SF-539 CNS = system: SF-539 CNS
UACC-257 melanoma = system: UACC-257 melanoma
M14 melanoma = system: M14 melanoma

Measured: growth

CCN(CC)c1ccc(C(=O)c2ccccc2)cc1
inactive: DU-145 prostate 102% | K-562 leukemia 95.2% | MALME-3M melanoma 95.3% | MDA-MB-231 breast 100% | RXF 393 renal 111% | SF-268 CNS 96.9% | SF-295 CNS 101% | SF-539 CNS 97.7% | UACC-257 melanoma 96.1% | M14 melanoma 102%

COc1cccc(-c2cc(C(=O)Nc3ccc(/C=C/c4ccc(OC5CCN(C)CC5)cc4)cc3)ccc2OC)c1
inactive: MALME-3M melanoma 51.3% | RXF 393 renal 28.9% | UACC-257 melanoma 83.7%
active: DU-145 prostate -64.9% | K-562 leukemia -47.9% | MDA-MB-231 breast -60.5% | SF-268 CNS -30.8% | SF-295 CNS -63% | SF-539 CNS 8.18% | M14 melanoma -21.8%

COc1ccc(CCn2cncc2-c2c[nH]c3ccccc23)cc1
inactive: DU-145 prostate 102% | K-562 leukemia 87% | MALME-3M melanoma 90.8% | MDA-MB-231 breast 74.5% | RXF 393 renal 87.8% | SF-268 CNS 80.9% | SF-295 CNS 74.1% | SF-539 CNS 93.4% | UACC-257 melanoma 102% | M14 melanoma 92.6%

CCCCCCNC(=O)Nc1ccc2cc3ccc(NC(=O)NCCCCCC)cc3nc2c1
inactive: DU-145 prostate 21.7% | UACC-257 melanoma 72.6% | M14 melanoma 28.5%
active: K-562 leukemia -29.6% | MALME-3M melanoma -35.7% | MDA-MB-231 breast -23.6% | RXF 393 renal -47.7% | SF-268 CNS -62.8% | SF-295 CNS -47.5% | SF-539 CNS -77.1%

Nc1ccccc1NC(=O)c1ccc(-n2nc(-c3ccccc3)c3ccccc32)cc1
inactive: DU-145 prostate 87.2% | K-562 leukemia 43.7% | MALME-3M melanoma 68.9% | MDA-MB-231 breast 42.9% | RXF 393 renal 88.7% | SF-268 CNS 68.2% | SF-295 CNS 90.7% | SF-539 CNS 48.8% | UACC-257 melanoma 86.2% | M14 melanoma 88.9%

N#C/C(=C\c1ccc([N+](=O)[O-])s1)c1nc2cc(Cl)ccc2s1
inactive: DU-145 prostate 57.4% | SF-268 CNS 27.9% | SF-295 CNS 91.7% | UACC-257 melanoma 55.6%
active: K-562 leukemia 1.75% | MALME-3M melanoma -57.1% | MDA-MB-231 breast -47.2% | RXF 393 renal 6.88% | SF-539 CNS -35% | M14 melanoma -78.1%

N#CC1C(C#N)C(C(=O)c2ccc(Br)cc2)N2c3ccccc3C=CC12 (stereo not given)
inactive: DU-145 prostate 91.9% | K-562 leukemia 24.4% | MALME-3M melanoma 67.3% | MDA-MB-231 breast 57.6% | RXF 393 renal 74.5% | SF-268 CNS 78.5% | SF-295 CNS 89.1% | SF-539 CNS 89.3% | UACC-257 melanoma 98.9% | M14 melanoma 75.3%

O=C(Nc1ccccc1)Nc1ccc2cc3ccc(NC(=O)Nc4ccccc4)cc3nc2c1
inactive: DU-145 prostate 39.2% | RXF 393 renal 28.5% | SF-295 CNS 17.8% | UACC-257 melanoma 104% | M14 melanoma 47.2%
active: K-562 leukemia 1.08% | MALME-3M melanoma -9.29% | MDA-MB-231 breast -51.4% | SF-268 CNS -22.4% | SF-539 CNS -56%

Cn1nc(CC#N)c2c(=N)n(N)cnc21
inactive: DU-145 prostate 106% | K-562 leukemia 103% | MALME-3M melanoma 118% | MDA-MB-231 breast 96.7% | RXF 393 renal 112% | SF-268 CNS 101% | SF-295 CNS 95% | SF-539 CNS 108% | UACC-257 melanoma 111% | M14 melanoma 110%

CC(=O)N1N=C(c2ccc(-n3ccc(C(F)(F)F)n3)c(F)c2)CC1c1ccc[nH]1 (stereo not given)
inactive: DU-145 prostate 109% | K-562 leukemia 91.9% | MALME-3M melanoma 102% | MDA-MB-231 breast 105% | RXF 393 renal 116% | SF-268 CNS 104% | SF-295 CNS 98.8% | SF-539 CNS 102% | UACC-257 melanoma 96.4% | M14 melanoma 102%

Cc1ccc(NC(=O)Cc2ccc(/C=C/C(=O)c3ncc[nH]3)cc2)cc1
inactive: DU-145 prostate 16% | MALME-3M melanoma 96.3% | MDA-MB-231 breast 56.6% | RXF 393 renal 52.7% | SF-268 CNS 24.7% | SF-295 CNS 24% | UACC-257 melanoma 83.4% | M14 melanoma 82.5%
active: K-562 leukemia 8.84% | SF-539 CNS -14.8%

CC(Sc1nc2sc3c(c2c(=O)n1-c1ccc(Cl)cc1)CCCC3)C(=O)Nc1nc(-c2ccc(Br)cc2)cs1 (stereo not given)
inactive: DU-145 prostate 105% | K-562 leukemia 96.5% | MALME-3M melanoma 95.2% | MDA-MB-231 breast 89.1% | RXF 393 renal 101% | SF-268 CNS 93.5% | SF-295 CNS 100% | SF-539 CNS 107% | UACC-257 melanoma 93% | M14 melanoma 94%

C=C1C(=O)O[C@H]2[C@H]1CC/C(COC(=O)NCC(C)c1ccc(CC(C)C)cc1)=C\CC[C@@]1(C)O[C@@H]21 (stereo not given in full)
active: K-562 leukemia -18.2% | MALME-3M melanoma -62.7% | MDA-MB-231 breast -62.8% | RXF 393 renal -73.7% | SF-268 CNS -17.1% | SF-539 CNS -77% | M14 melanoma -29.8%
inactive: DU-145 prostate 16.4% | SF-295 CNS 83.4% | UACC-257 melanoma 56.1%

CC(=O)Nc1cccc(-c2ccc3c(c2)NC(=O)/C3=C\c2ccc[nH]2)c1
inactive: DU-145 prostate 57.4% | K-562 leukemia 12.3% | MALME-3M melanoma 71.7% | MDA-MB-231 breast 34.9% | RXF 393 renal 54.3% | SF-268 CNS 67.5% | SF-295 CNS 32.6% | SF-539 CNS 28.1% | UACC-257 melanoma 73.2% | M14 melanoma 39.1%

CCOC(=O)C1=C(C)NC(SCc2cc(=O)oc3ccc(F)cc23)=N[C@@H]1c1cccc2ccccc12
inactive: DU-145 prostate 98.5% | K-562 leukemia 79.7% | MALME-3M melanoma 112% | MDA-MB-231 breast 77.7% | RXF 393 renal 117% | SF-268 CNS 94.3% | SF-295 CNS 97.9% | SF-539 CNS 114% | UACC-257 melanoma 109% | M14 melanoma 102%

COc1ccc(C(=O)C2C(C#N)C(C#N)C3C=Cc4ccccc4N32)cc1 (stereo not given)
inactive: DU-145 prostate 24.2% | K-562 leukemia 11.5% | MALME-3M melanoma 38.6% | MDA-MB-231 breast 29% | SF-268 CNS 55.7% | SF-295 CNS 22.5% | UACC-257 melanoma 82.9%
active: RXF 393 renal -21.8% | SF-539 CNS -20.9% | M14 melanoma -6.64%

COc1cc2cc(CN3CCN(c4nccc(-c5ccc6ccccc6c5)n4)CC3)c(=O)[nH]c2cc1OC
inactive: DU-145 prostate 74% | K-562 leukemia 13.6% | MALME-3M melanoma 103% | MDA-MB-231 breast 73.8% | RXF 393 renal 81.8% | SF-268 CNS 94% | SF-295 CNS 101% | SF-539 CNS 110% | UACC-257 melanoma 77% | M14 melanoma 109%

CCOC(=O)c1ccc2c(c1)ncn2-c1ccc(NC(=O)Nc2cccc(C)c2)cc1
inactive: DU-145 prostate 71.9% | K-562 leukemia 18% | MALME-3M melanoma 96.2% | MDA-MB-231 breast 52.5% | RXF 393 renal 84.5% | SF-268 CNS 95.4% | SF-295 CNS 57.6% | SF-539 CNS 49.2% | UACC-257 melanoma 94% | M14 melanoma 64.5%

O=C(/C=C/c1ccc(Cl)cc1)c1ccc(NC(=O)N2CCN(c3cc4c(cc3F)c(=O)c(C(=O)O)cn4C3CC3)CC2)cc1
inactive: DU-145 prostate 98.5% | K-562 leukemia 65% | MALME-3M melanoma 103% | MDA-MB-231 breast 93% | RXF 393 renal 97.9% | SF-268 CNS 89.3% | SF-295 CNS 108% | SF-539 CNS 81.7% | UACC-257 melanoma 105% | M14 melanoma 104%

N#C/C(=C\c1ccccn1)c1nc2cc(Cl)ccc2s1
inactive: DU-145 prostate 92.8% | K-562 leukemia 48.3% | MALME-3M melanoma 87.5% | MDA-MB-231 breast 61.3% | RXF 393 renal 60.3% | SF-268 CNS 68.8% | SF-295 CNS 94.4% | SF-539 CNS 63.1% | UACC-257 melanoma 91.8% | M14 melanoma 89.9%

C=C(C)[C@@H]1CC[C@]2(C(=O)N3CCN(C)CC3)CC[C@]3(C)[C@H](CC[C@@H]4[C@@]5(C)C/C(=C/c6ccncc6)C(=O)C(C)(C)[C@@H]5CC[C@]43C)[C@@H]12
inactive: DU-145 prostate 72.7% | K-562 leukemia 21% | MALME-3M melanoma 62% | MDA-MB-231 breast 74.3% | RXF 393 renal 49.4% | SF-268 CNS 62.3% | SF-295 CNS 75.2% | SF-539 CNS 73.4% | UACC-257 melanoma 56.9% | M14 melanoma 68.5%

CCNC(=O)Oc1ccc(/C(=C(\C)c2ccccc2)c2ccc(OCCCN(C)C)cc2)cc1
active: UACC-257 melanoma 3.23%
inactive: DU-145 prostate 92.5% | K-562 leukemia 14.4% | MALME-3M melanoma 40.9% | MDA-MB-231 breast 76.6% | RXF 393 renal 76.1% | SF-268 CNS 72.1% | SF-295 CNS 52.4% | SF-539 CNS 65.8% | M14 melanoma 19.7%

O=C(Nc1cccc(C2=NCCN2)c1)c1ccc(-c2ccc(C(=O)Nc3cccc(C4=NCCN4)c3)cc2)cc1
inactive: DU-145 prostate 39.1% | K-562 leukemia 35.5% | MDA-MB-231 breast 79.6% | RXF 393 renal 122% | SF-268 CNS 90.2% | SF-295 CNS 71.1% | SF-539 CNS 97.5% | UACC-257 melanoma 36.7% | M14 melanoma 77.7%
active: MALME-3M melanoma 9.06%

CNCCn1c(=O)c2cc(OC)c(OC)cc2c2ccc3cc4c(cc3c21)OCO4
inactive: SF-268 CNS 11.9%
active: DU-145 prostate 5.52% | K-562 leukemia 2.28% | MALME-3M melanoma -85.3% | MDA-MB-231 breast 0.962% | RXF 393 renal -76.1% | SF-295 CNS 6.74% | SF-539 CNS -30.4% | UACC-257 melanoma -76.3% | M14 melanoma -50.5%

O=C(CSc1nc2sc3c(c2c(=O)n1-c1ccc(Cl)cc1)CCCC3)Nc1nc(-c2cccc(Br)c2)cs1
inactive: DU-145 prostate 68.5% | K-562 leukemia 95.8% | MALME-3M melanoma 95.3% | MDA-MB-231 breast 80.7% | RXF 393 renal 99.5% | SF-268 CNS 69.6% | SF-295 CNS 42.4% | SF-539 CNS 97.3% | UACC-257 melanoma 99.3% | M14 melanoma 76.6%

O=C1c2ccc3c4c(ccc(c24)C(=O)N1CCCNCc1ccccc1)C(=O)N(CCCNCc1ccccc1)C3=O
active: DU-145 prostate -93.6% | K-562 leukemia -47.9% | MALME-3M melanoma -58.5% | MDA-MB-231 breast -8.41% | RXF 393 renal -88.8% | SF-268 CNS -71.4% | SF-295 CNS -39.7% | SF-539 CNS -69.6% | UACC-257 melanoma -95.2% | M14 melanoma -76%
